According to PubChem BioAssay AID686979 (National Center for Advancing Translational Sciences (NCATS), 2013):
About 50,000 (12%) of roughly 420,000 compounds were called active. Another 26% or so got no clear call; they are omitted. The call rests on the fitted dose curve; in most records, active means well fitted inhibition curve with a large enough effect; inconclusive means small, poorly fitted or top-dose-only effect; inactive means flat fitted curve, though single readings scatter. The full list was thinned out, with actives kept by preference.

Test: qHTS for Inhibitors of human tyrosyl-DNA phosphodiesterase 1 (TDP1): qHTS in cells in presence of CPT; further: nearly all actives have a fitted effect of over 55% in size
Settings: chicken DT40 Tdp1-/-;hTDP1 cells + 20 nM CPT, ATP luminescence, 48 h; series mostly up to 46.2 µM; activity change, negative = growth inhibition: at the top concentration
How it was run: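 Chicken DT40 Tdp1-/- cells stably complemented with human TDP1 were seeded at 400 cells/well in medium containing 20 nM camptothecin, exposed to pin-transferred compounds, and grown at 37 °C for at least 48 hr. Viability was read as ATP luminescence.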
On the % scale 0 is the no-effect control and ±100 the full control effect; potency means the concentration at half of the fitted maximal effect.

Structure (SMILES)	activity change, negative = growth inhibition	Potency
O=S(=O)(/C=C/c1ccccc1)N1CCNCC1	-4.52% (inactive)	–
Cc1ccc(S(=O)(=O)N2CCC3(CC2)OCCO3)c(C)c1	-0.485% (inactive)	–
O=C(Nc1ccc(OCCO)cc1)c1csc([C@H]2C[C@H](O)[C@@H](CO)O2)n1	-18% (inactive)	–
COc1ccc(CNC(=O)CN(c2ccc(OC)c(Cl)c2)S(=O)(=O)c2ccc(C)cc2)cc1	–	25.9 µM (active)
CC(=O)NCCc1nc2cc(NC(=O)c3ccccc3)ccc2n1C	-18.5% (inactive)	–
O=C1CCC(CCC(=O)N2CCCC(C(=O)c3ccc(Cl)cc3)C2)=NN1 (stereo not given)	-1.89% (inactive)	–
O=[N+]([O-])c1ccc(S(=O)(=O)N2CCN(c3nc(-c4ccccc4)nc4ccccc34)CC2)cc1	1.79% (inactive)	–
Cc1nn(C)c(Cl)c1CN1CCC(Oc2ccc(C(=O)N3CCCC3)cc2)CC1	-21.7% (inactive)	–
CC(C)NC(=O)N1CCC2(CC1)CCN(C(=O)c1cccn1C)CC2	3.36% (inactive)	–
CCOc1cc(CNCCN(C)C)c(Cl)cc1OCC(=O)NCCc1ccccc1	-11.9% (inactive)	–
COc1cccc(Cn2cnc3c([N+](=O)[O-])c(C)c(C)cc32)c1	-13% (inactive)	–
COc1ccc2[nH]c3ccc(OC)cc3c2c1	-5.32% (inactive)	–
COc1cccc(/C=N\Nc2nncc(-c3ccccc3)n2)c1	-0.484% (inactive)	–
CCN(C(=O)COC(=O)c1cc(S(=O)(=O)N2CCc3ccccc32)ccc1OC)C1CCS(=O)(=O)C1 (stereo not given)	1.42% (inactive)	–
COc1ccc(S(=O)(=O)N2CCN(C(=S)NCC3CCCO3)CC2)cc1OC (stereo not given)	6.64% (inactive)	–
CNC(=O)/C(C#N)=C/c1c(F)cccc1Cl	–	11.6 µM (active)
CN1CCN(C(=O)C2=C[C@H](c3ccc4c(c3)OCO4)C[C@H](OCc3ccc(CO)cc3)O2)CC1	3.41% (inactive)	–
CC1CCC2(CC1)NC(=O)N(CC(=O)c1cccn1C)C2=O (stereo not given)	2.2% (inactive)	–
O=C(O)C(CCc1ccccn1)c1ccccc1 (stereo not given)	24.6% (inactive)	–
CCOc1ccc(NC(=O)c2ccc(NC(=O)CN3C(=O)C(=O)N(CC(C)C)C3=O)cc2)cc1	-28.5% (inactive)	–
O=C(O)C1CCCN1c1nc(Cl)ccc1[N+](=O)[O-] (stereo not given)	7.86% (inactive)	–
CCCOc1ccc(/C(O)=C2/C(=O)C(=O)N(CCN(C)C)C2c2ccc(OC)c(OC)c2)cc1 (stereo not given)	-7.9% (inactive)	–

Structure (SMILES)	activity change, negative = growth inhibition	Potency
COc1ccc(-c2cc(C(=O)NCc3ccco3)no2)cc1OC	-0.397% (inactive)	–
Cc1ccc(NC(=O)NC(=O)c2ccccc2)cc1F	-13.6% (inactive)	–
COc1ccc(OC)c(NC(=O)CSc2nc(-c3ccccc3)cc(=O)[nH]2)c1	-8.5% (inactive)	–
O=C(CCCCn1c(=O)c2ccccc2n(CC(=O)Nc2cccc(C(F)(F)F)c2)c1=O)NCc1ccc2c(c1)OCO2	–	18.4 µM (active)
O=C(CCc1ccccc1)Nc1ccc(NC(=O)C2CCCCC2)nc1	-19.2% (inactive)	–
Oc1c(C(c2ccccn2)N2CCOCC2)ccc2cccnc12 (stereo not given)	–	16.4 µM (active)
N#C/C(=C(/O)COC(=O)COc1ccc(Cl)cc1)c1nc2ccccc2[nH]1	–	4.11 µM (active)
CCCCc1nc2ccccc2c(NC(=O)CN2CCN(C)CC2)c1CCC	-15.1% (inactive)	–
O=C1c2ccccc2C(=O)C1c1ccccc1F	19% (inactive)	–
COc1cccc(C(=O)N2CCC(n3nccc3NC(=O)C3CCOC3)CC2)c1 (stereo not given)	5.06% (inactive)	–
O=C(NC1CCN(C(=S)NCc2ccco2)CC1)c1ccc(F)cc1	-14.3% (inactive)	–
Cc1c(S(=O)(=O)N2CC(C)CC(C)C2)c(=O)n(C)c(=O)n1C (stereo not given)	21.5% (inactive)	–
Cc1cccc([C@@H]2[C@@H]3C(=O)N(C)C(=O)[C@@H]3[C@@H]3C(=O)Nc4ccccc4C(=O)N23)c1	0.49% (inactive)	–
CCOc1ccc(NC(=O)c2c(NC(=O)Cc3ccccc3)sc3c2CCCCC3)cc1	–	18.4 µM (active)
Cc1nnc(OCC(=O)NCCC2=CCCCC2)c2ccccc12	3.47% (inactive)	–
O=C(Nc1cc(C(F)(F)F)ccc1Cl)c1ccc2c(c1)CCN2S(=O)(=O)c1ccccc1	–	18.4 µM (active)
CC(C)NC(=O)c1ccccc1S(=O)c1ccccc1C#N (stereo not given)	-8.19% (inactive)	–
CCOC(=O)CNC(=O)c1cc2c(=O)n3cccc(C)c3nc2s1	-15.6% (inactive)	–
COc1ccc(-c2cc(C(=O)NCCCN3CCOCC3)no2)cc1	-4.72% (inactive)	–
Cc1ccc(-c2nnc(Nc3ccc(C(=O)N(C)C)cc3)c3ccccc23)cc1S(N)(=O)=O	-0.81% (inactive)	–
Cc1nc([N+](=O)[O-])cn1CC(=O)Nc1ccc2c(c1)OCO2	29% (inactive)	–
Cc1ccc(C(=O)NNC(=O)CSc2nnc3ccccn23)cc1	1.45% (inactive)	–

Structure (SMILES)	activity change, negative = growth inhibition	Potency
COc1cc(OC)c2c(c1)OC(=O)CC2c1cc(OC)c(OC)c(OC)c1 (stereo not given)	-9.46% (inactive)	–
CC(Oc1ccc(Cl)cc1)c1ccnn1S(C)(=O)=O (stereo not given)	-16.9% (inactive)	–
Cc1cc(=O)oc2cc(OCC(=O)Nc3nnc(C4CC4)s3)ccc12	1.7% (inactive)	–
COCCCn1c(=O)/c(=C/c2ccccc2OC(C)C)s/c1=C(\C#N)C(=O)Nc1ccc(C(=O)O)cc1	–	20.6 µM (active)
C/C(=C/c1ccccc1)C(=O)N1CCN(c2ccccc2)CC1	-19.7% (inactive)	–
O=C(OCC(=O)c1cccs1)c1ccc([N+](=O)[O-])o1	7.59% (inactive)	–
CC(C)(C)c1cc[n+](-c2[nH]c(=O)sc2/C=N/N=C(\[O-])c2ccccc2)cc1	-15.9% (inactive)	–
COc1cc(C(=O)Nc2ccc(-n3c(C)nc4ccccc4c3=O)cc2)cc(OC)c1OC	–	16.4 µM (active)
COc1cccc(/C=C2\SC(=S)N(CCCC(=O)N3CCOCC3)C2=O)c1	–	18.4 µM (active)
CCOC(=O)c1cc2c(nc1NC(=S)Nc1ccccc1)CC(C)(CC)OC2 (stereo not given)	0.397% (inactive)	–
COc1ccc2oc(=O)c(C(=O)O)cc2c1	-20.4% (inactive)	–
COc1ccc(NC(=O)Cn2c(-c3ccc(OC)cc3)cn(-c3ccc(C)cc3)c2=O)cc1	-0.508% (inactive)	–
OCCCC1CCCCN1Cc1nc(Cc2ccccc2Cl)no1 (stereo not given)	-5.93% (inactive)	–
CC(C)CC(=O)N1CCN(Cc2cccc(Cl)c2)CC1	-20.1% (inactive)	–
CCCCCCNC(=O)CSc1nccn1Cc1ccccc1	-26.6% (inactive)	–
Cc1cc(C)c2c(-n3cccc3)c(NC(=O)OCc3ccccc3)sc2n1	-26.1% (inactive)	–
CCOc1ccc(NC(=O)Cn2c(=O)n(CCCC(=O)NCc3ccc4c(c3)OCO4)c(=O)c3ccccc32)cc1	-2.1% (inactive)	–
O=c1[nH]n(-c2ccc([N+](=O)[O-])cc2)c(=O)c2ccccc12	-3.34% (inactive)	–
COc1ccc(CCNC(=O)CSc2nnc3ccc(-c4ccncc4)nn23)cc1	-27.7% (inactive)	–
Cc1cccc(NS(=O)(=O)c2ccc(C)c(C(=O)NCc3cccnc3)c2)c1	-14.6% (inactive)	–
COc1ccccc1N1CCN(C(=O)c2ccc(S(=O)(=O)N3CCCCC3)cc2)CC1	–	23.1 µM (active)
